Measurements taken from the supplement of paper PMC11417369.
± gives the standard deviation of the averaged measurements. The full ranking holds about 25,000 sequences; the median of “ln(normalized median fluorescence intensity)” is about 8.9, and the highest 2% start at about 10. The full list was thinned out, with the highest values kept by preference.

Test system: PfAP2-LT AP2 domain (GST-tagged)
Assay: gcPBM binding intensity (ln(normalized median fluorescence intensity)); higher = stronger DNA binding
How it was run: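 For binding intensity, the highest Masliner-normalised natural-log median intensity across replicate spots of either probe orientation was taken. Protein bound to the array was stained with Alexa488 anti-GST antibody and scanned at 488 nm. The protein, GST-tagged P. falciparum DNA-binding domains from E. coli at about 25 μg on average, had been applied for 1 h to an Agilent 4 × 180k array of primer-extended double-stranded 36-bp intergenic genomic probes and negative controls.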

Row | Sequence | gcPBM binding intensity (ln)
1 | TTAATCATAAAAGTCACACATAATAAGAAAAAGCTT [CACACA_site4616] | 8.78 ± 0.37
2 | TGTCTTATTTATATTACACACTATATGAAAAAATAT [CACACA_site6807] | 8.6 ± 0.38
3 | CAATGTTGTACATACACACACACAAAAAAAAAATAA [CACACA_site2407] | 9.6 ± 0.45
4 | AAGGAATAATATAAAACACACACATAAATATAAATA [CACACA_site9115] | 9.6 ± 0.42
5 | TATAATATAAGGATCACACACAAACACCCATATATA [CACACA_site4468] | 9.56 ± 0.18
6 | TCATAGTAGAAACACACACACACACCCATATATATA [CACACA_site1737] | 10.1 ± 0.23
7 | CATACATATAAACACACACACACACCCACCCACAAA [CACACA_site8059] | 10.4
8 | TATGATACATAATATACATGCATACACAACATTCAG [TGCATGCA_site487] | 8.94 ± 0.37
9 | ACCATATAAATAAACACACACACACGGATATAAATA [CACACA_site7157] | 10.1 ± 0.2
10 | ATATATATATATAACACACGCAAAAAAATTAAATAA [CACACA_site1400] | 9.16 ± 0.38
11 | TATTTTTATATATAATCACACATTGGAATGTTCTAA [CACACA_site5540] | 8.67 ± 0.44
12 | CATATATAAAAAAACACACACATATATATATATATA [CACACA_site1195] | 9.82 ± 0.042
13 | CATATTATATTTTCATGTACACATAACATATTTATA [XGTACX_site4787] | 8.76 ± 0.42
14 | GTAGACTGAAACCACACACACATATATATATATATT [CACACA_site605] | 9.8 ± 0.13
15 | GTAAGAAACAGACACACACACATATATATATATATA [CACACA_site794] | 10.21 ± 0.064
16 | AAAATAACGAGTCAAACACACATATTTATATTTATA [CACACA_site7050] | 8.95 ± 0.45
17 | CATAAATACAGATATACACACATATATATATATATA [CACACA_site4528] | 9.7 ± 0.45
18 | CAATTAAACAATTAAACATGCAAAATGATATAATAA [TGCATGCA_site240] | 8.87 ± 0.49
19 | TATACATATACATATACACACACACCCATAAATAAA [CACACA_site8372] | 9.8 ± 0.22
20 | GAGAGAGAAATAAAAAGTACATACATATATATACAT [XGTACX_site2267] | 8.84 ± 0.58

Row | Sequence | gcPBM binding intensity (ln)
21 | TGAATAAATCAAAGCACACATACACCCACATATATA [CACACA_site286] | 9.47 ± 0.24
22 | AATTTGAAATATGTGGTGCAGTTATATAATATGTTT [GTGCAC_site9885] | 8.87 ± 0.41
23 | TTACACTAAATATGTTCACACATTTTTTCCATCATA [CACACA_site4647] | 8.79 ± 0.45
24 | TACACAAGCGGACACACACACATATATATATATATA [CACACA_site4832] | 10.415 ± 0.0071
25 | AAATAAAACAGACACACACACACATACACAAAAAAA [CACACA_site7753] | 10.1 ± 0.22
26 | AGTAATTTAAGGAATACACACAAGAAAAAAATAAGA [CACACA_site6177] | 9.13 ± 0.61
27 | TTTCTAATTTATATCACACACATATATAAATAGTAA [CACACA_site6156] | 8.72 ± 0.42
28 | ATTTTTTTTATTCAATGTACTTTTTTTTATATATAT [XGTACX_site4978] | 8.8 ± 0.45
29 | AGTAGTCTGGAGAAAAGTACATAGTATCTGGTAACC [XGTACX_site2024] | 8.81 ± 0.58
30 | CATACATACAAACACACACACATATATATACATACA [CACACA_site852] | 10.1 ± 0.38
31 | AATAAATATAAATAAATAAATATATATATATATTTG [CACACA_negctrl_site1486] | 8.56 ± 0.4
32 | ATATATGGGGCGCAGGAAAAGAGTTTTGGAAATAAA [CACACA_negctrl_site1265] | 8.98 ± 0.55
33 | AAGGATATAACATACACACACACACCGATATATATA [CACACA_site6136] | 10 ± 0.29
34 | AAAAAAAAAAAAAAAACACACATATATGTATATATA [CACACA_site3276] | 8.92 ± 0.35
35 | GGACACCTTCAAAACACACATACAAATAAATAGAAA [CACACA_site3305] | 8.97 ± 0.54
36 | TATATATATATATACACACACACACCGATATATATA [CACACA_site8813] | 10 ± 0.11
37 | TGCAAGGAACAACACACACACACATAAATGTATATA [CACACA_site8149] | 10.2 ± 0.36
38 | TTCTTTTTTCAACACACACACACAAGAAAATATATA [CACACA_site9019] | 9.51 ± 0.16
39 | TGAACCAGATTTAGAAGTACTAAATATTACATACAT [XGTACX_site2437] | 8.7 ± 0.47
40 | ACCATACATACATACACACACACACGCATATTTATA [CACACA_site7386] | 10.1 ± 0.29

Row | Sequence | gcPBM binding intensity (ln)
41 | ATATATATACCAAGTAGTACATTCTACAACTAATGT [XGTACX_site8653] | 8.79 ± 0.4
42 | TAAAATAAAACAAACACACACACACCGACACAAAAA [CACACA_site5993] | 10.1 ± 0.035
43 | TATAAGTGCCGTTATACACACGTTATATAAATATTA [CACACA_site4401] | 8.81 ± 0.4
44 | AAAAGGAATTATAGGAAATAAATATATACAAATATA [TGCATGCA_negctrl_site528] | 8.69 ± 0.58
45 | ATAATGAAAAGGAACATACACACCCCATATAAATAT [CACACA_site3442] | 9.61 ± 0.12
46 | TTTTCTAAATTAATAATACACACTTGCTAAAATCAT [CACACA_site3207] | 8.47 ± 0.46
47 | TTTATAATATGTTATACATGCAGGTACCTTTTTGTA [TGCATGCA_site746] | 8.9 ± 0.46
48 | ATATATATATATATATGTACATATAATTTTTTTTTT [XGTACX_site6948] | 9.56 ± 0.16
49 | ATGTAGAGTAATAGTTGTACAAGGTGTATATCTCAT [XGTACX_site6370] | 9.29 ± 0.57
50 | AATATATAGAAACACACACACAAAAAAAAAAAAAAA [CACACA_site1326] | 9.27 ± 0.47
51 | AAAAAAAAAAAAAACACACACAACACCCATACCTTA [CACACA_site3621] | 9.79 ± 0.057
52 | AAAAAATATATATCACGTGGTAATATATATATATAT [XGTACX_negctrl_site252] | 9.16 ± 0.14
53 | CAAAAAATTCAACACACACACACACCGATAAATAAA [CACACA_site8330] | 10.11 ± 0.071
54 | AATTAACAAAAACACACACACACACCGACAAAAAAA [CACACA_site4444] | 10.1 ± 0.23
55 | AGGACAAGGGTTACATGTACATATATATATATATAT [XGTACX_site901] | 10.2 ± 0.14
56 | TAAAAAAAAAAAAATACACACACACCGATATATATA [CACACA_site8498] | 9.76 ± 0.19
57 | AAATAACATAATAAGGGTACATTAATTTCGATAATG [XGTACX_site835] | 8.77 ± 0.4
58 | CATTATAAGAGACACACACACATATATAAATATGTA [CACACA_site6621] | 9.63 ± 0.38
59 | AACATTATAAGACACACACACACATATATAAATATA [CACACA_site6622] | 10.2 ± 0.38
60 | CATACACCCATACATACACACATACATATATATATA [CACACA_site8591] | 9.62 ± 0.15
